Source: PubChem BioAssay (University of Kansas High Throughput Screening Laboratory)
Compounds with a hit are over-represented: about 3.6% of the library has one in this group of screens.
Pf apPOL inh: Pf-apPOL DNA polymerase inhibition; Recombinant Pf-apPOL, molecular beacon fluorescence, 1.5 h; inhibition, % at 10 µM; 210,000 tested, 0.25% active; AID 1794808
mHTT CaM bind: inhibitors of human mutant huntingtin-calmodulin interaction; AlphaScreen His-mHTT/GST-CaM binding, luminescence; inhibition, % at 15 µM; 190,000 tested, 3.6% active; AID 1671202;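 also: 0% = both proteins with DMSO and 100% = one protein alone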
Active calls of the source: *; i = inactive; nt = not tested or not shown; + = active, no number. Rule as the data show it: active = inhibition above about 50%; inactive = the rest.

SMILES | Pf apPOL inh | mHTT CaM bind
O=C(Nc1nnc(-c2ccco2)o1)c1cnccn1 | -7.1 | -9.4
COc1ccc(N2C(c3cc(OC)cc(OC)c3)=Cc3ccccc3C2CC(C)=O)cc1 (stereo not drawn) | -3.2 | -27.6
O=C(CCn1ccc(=O)[nH]c1=O)N1CCC(COCc2ccccc2)CC1 | 2.8 | -4.4
Oc1ccc(Cl)cc1C1CC(c2ccc(Cl)cc2)=NC2(CCNCC2)N1 (stereo not drawn) | -5.9 | 66.4*
COc1ccc(C)cc1NCc1ccncc1 | -2.1 | 13.1
O=C(CSc1nnc(-c2ccco2)c(-c2ccco2)n1)Nc1nccs1 | 8.7 | 70.0*
COc1ccc(C(=O)Nc2ccc3nn(-c4ccccc4)nc3c2)cc1Br | i | -1.0
CN1CCc2c(sc3c2C(=O)NC(c2ccc(COc4ccc(Cl)c(Cl)c4)o2)N3)C1 (stereo not drawn) | -9.6 | 81.0*
CCCC1(C)N=C(c2ccc(Cl)cc2)CC(c2cccc(OC)c2O)N1 (stereo not drawn) | -6.9 | 88.0*
O=[N+]([O-])c1ccc(Nc2ccc(O)cc2)c([N+](=O)[O-])c1 | nt | 38.5
COc1cccc(C2C3=C(CC(C)(C)CC3=O)Nc3nc(-c4cccc(Cl)c4)nn32)c1 (stereo not drawn) | -1.5 | 0.7
CSc1cccc(NC(=O)CN(c2cccc([N+](=O)[O-])c2)S(C)(=O)=O)c1 | -2.8 | 8.0
COc1ccc(S(=O)(=O)Nc2cc3sc(=O)oc3c3ccccc23)cc1 | 4.2 | 100.3*
O=C1NN(c2ccccc2)C(=O)/C1=C/c1cccc(OCCOc2ccc([N+](=O)[O-])cc2)c1 | 2.8 | 27.0
CCSC1=N/C(=C/c2ccc(N(CC)CC)cc2OC)C(=O)S1 | -46.9 | 84.0*
Cc1ccc(C)c(Oc2cc(NC(=O)CCCn3nc(C)c([N+](=O)[O-])c3C)cc([N+](=O)[O-])c2)c1 | -0.2 | 1.0
CC(C)(C)c1ccc(C2=NC(=O)C(CC(=O)O)S2)cc1 (stereo not drawn) | 38.5 | nt
O=C(O)C1Nc2c(Cl)cc(Cl)c(Cl)c2C2C=CCC12 (stereo not drawn) | nt | 95.7*
O=C(NCCn1nc(-c2cccs2)ccc1=O)C1c2ccccc2Oc2ccccc21 | -6.7 | -15.0
O=C(O)c1cc(N2C(=O)/C(=C/c3ccc([N+](=O)[O-])cc3)C=C2c2ccccc2)ccc1O | -4.4 | 88.0*
CC(=O)NC(c1ccco1)c1cc(Cl)c2cccnc2c1O (stereo not drawn) | -3.8 | 100.0*
OC(C#CC12CC3CC(CC(C3)C1)C2)c1cccnc1 (stereo not drawn) | -0.9 | 43.0
COc1ccc(Nc2c([N+](=O)[O-])cc([N+](=O)[O-])c3cccnc23)cc1 | -4.5 | 14.0
Cc1ccc(-n2c(SCC(=O)N3CCc4ccccc43)nc3c(c2=O)SCC3)cc1 | 0.1 | -4.0
Cn1nc(NC(=O)c2ccc(F)cc2Cl)c2c1NC(=O)CC2c1ccco1 (stereo not drawn) | -4.2 | -9.8
SMILES | Pf apPOL inh | mHTT CaM bind
COc1cccc(C(=O)N2CCN(c3ccc(Nc4ccccn4)nn3)CC2)c1OC | -8.7 | 14.2
O=C(c1cccc(OCC2CCCN(C(=O)c3ccco3)C2)c1)N1CCCC1 (stereo not drawn) | -2.4 | 12.7
CCCN1C(=O)Cc2ccccc2C1C(=O)NCc1ccccc1OC (stereo not drawn) | -0.1 | -1.1
OCCNCC(O)Cn1c2ccccc2c2ccccc21 (stereo not drawn) | -4.5 | 1.9
Cc1nc(N)sc1-c1csc(Nc2ccccn2)n1 | -6.1 | 87.0*
Cc1ccc(-c2cc(C(=O)Nc3cccnc3)c3ccccc3n2)o1 | 7.0 | 31.9
COc1ccc(CNC(=O)CCc2nc3ccccc3n(Cc3ccccc3Cl)c2=O)cc1 | -4.8 | 22.0
CCOC(=O)C(C)Oc1ccc2c(=O)c(-c3ccc(Br)cc3)coc2c1 (stereo not drawn) | -8.4 | -8.8
COCCCNC(=O)c1ccc2c(c1)ncn2-c1ccc(C)c(Cl)c1 | 24.6 | -1.0
CCCN1CCN(C(=O)c2ccc3[nH]c4c(c3c2)CN(C(C)=O)CC4)CC1 | -4.6 | 7.6
Cc1ccc(C)c(N2CCN(C(=O)c3cccc(-c4nccnc4N(C)C)c3)CC2)c1 | -0.3 | 43.9
COc1ccccc1NC(=O)C1CC(=O)N(CCc2c[nH]c3ccc(Cl)cc23)C1 (stereo not drawn) | 0.3 | 40.8
CCN(CC)C(=O)c1ccc2nc(NS(=O)(=O)c3ccc(C)cc3)sc2c1 | -0.7 | 2.0
CC1C(=O)N(c2ccccc2Cl)CCN1C(=O)c1ccccc1F (stereo not drawn) | -0.1 | -7.1
Cc1c(C(=O)N2CCN(c3ccc(F)cc3)CC2)sc2nc(-c3ccccc3)cn12 | -2.1 | 0.0
CN(C)S(=O)(=O)NCCn1nc(-c2ccccn2)n(C)c1=O | -8.9 | -13.2
Cc1cc(C)c(S(=O)(=O)N2CCCC(C)(C(=O)NCc3cccc(F)c3)C2)c(C)c1 (stereo not drawn) | -1.7 | 7.5
Cc1ccccc1C1=N/C(=C\c2sccc2C)C(=O)O1 | 0.9 | 20.0
N=C1/C(=C/c2cn(CCCOc3ccccc3Cl)c3ccccc23)C(=O)N=C2SC=CN12 | 5.2 | 3.0
CCC(=O)NCc1csc(C2CCN(C(=O)c3ccc(C)cc3C)CC2)n1 | -3.4 | 3.2
O=C1CC(=Nc2ccc(Br)cc2)NN1c1ccccc1 | -8.8 | 77.0*
CCCC(C)C(=O)Nc1ccccc1OCC (stereo not drawn) | 0.0 | -19.8
Cc1ccc(C(NC(=O)c2ccccc2)c2ccc3cccnc3c2O)cc1 (stereo not drawn) | -3.2 | 100.0*
Cc1c(C)c(C)c(CSc2ccccc2NS(=O)(=O)c2cccc(C(F)(F)F)c2)c(C)c1C | 1.5 | nt
O=C(Cc1ccccc1F)N1CCCC(c2ccnc(Nc3ccccc3)n2)C1 (stereo not drawn) | -1.9 | 85.6*
SMILES | Pf apPOL inh | mHTT CaM bind
O=C(NCc1cccnc1)/C(=N\O)c1ccccn1 | 11.4 | +
CC(=O)C1=C(C)NC(SCC(=O)c2ccccc2)=C(C#N)C1c1ccc(Cl)cc1 (stereo not drawn) | 5.1 | -22.3
CCc1cc2c(=O)c(-c3ccc4c(c3)OCCO4)coc2cc1OC(=O)c1ccc([N+](=O)[O-])cc1 | -2.7 | 1.2
CN1C(=O)C(C)(C(=O)Nc2cccc(Cl)c2)Oc2cccnc21 (stereo not drawn) | -0.7 | -13.6
CC(Oc1cccc(Cl)c1)C(=O)N1CCN(c2ccc([N+](=O)[O-])cc2)CC1 (stereo not drawn) | -1.5 | -0.6
COC(=O)c1cccc(C(=O)Nc2ccc(Cl)cc2C)n1 | -2.7 | -7.0
CSc1nc2ccccc2n1CC(=O)NC(c1ccccc1)c1ccccc1 | 0.3 | 57.0*
Cc1ccc(CNS(=O)(=O)c2ccc(F)c(C(=O)Nc3ccccc3Br)c2)cc1 | 0.2 | 0.0
CCOc1ccccc1CN1CCc2nc(N3CCN(c4ncccn4)CC3)ncc2C1 | -4.2 | 100.2*
CC(C)CN(C(=O)COc1ccc(F)cc1)C1CCS(=O)(=O)C1 (stereo not drawn) | 1.5 | -10.4
Cc1ccc(-c2csc(Nc3ccc(O)cc3)n2)cc1C | 2.5 | 86.3*
CNc1nccc(N2CCC(CC(=O)NCc3ccc(OC)c(OC)c3)CC2)n1 | -2.0 | 17.4
Cc1ccc(-c2nc(-c3ccc(-n4ccnc4)nc3)no2)cc1C | 2.3 | -5.8
CC(C)CN1CCn2cc(C(=O)N3CCN(c4ccc(Cl)cc4)CC3)nc2C1 | -8.7 | 91.5*
Cc1cccc(CNC(=O)c2nn(C)c3c2CN(C(=O)C(C)C)CC3)c1 | 66.9* | 41.0
